# In PubChem BioAssay (NCATS):
# Values joined by “and” are separate entries in the source; they are usually repeats but may differ in a detail not shown here. Equal entries are not always repeated. Results filed as inconclusive are left out. A call without a number means that no potency is given here. Values without a mark were called inactive. Active and inactive are the calls of the source. Unless noted, calls follow the shape of the dose curve; as a rule, active = well fitted curve in the direction sought with a large enough effect; inconclusive = small, poorly fitted or top-dose-only effect, or another doubt; inactive = no such curve, though single readings can be large; an effect the other way counts as inactive or inconclusive.
# How the values were obtained:
# [1] = target: Voltage-gated inwardly rectifying potassium channel KCNH2 (Homo sapiens) (UniProt Q12809); assay: qHTS Assay for Small Molecule Inhibitors of the Human hERG Channel Activity (AID 588834);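 also: lower thallium flux fluorescence means stronger hERG block; nearly all actives have a fitted effect of over 50% in size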; also: potency is read from the fitted curve at half-maximal effect
# Voltage-gated inwardly rectifying potassium channel KCNH2 (Homo sapiens), sequence (Q12809 whole entry, looked up): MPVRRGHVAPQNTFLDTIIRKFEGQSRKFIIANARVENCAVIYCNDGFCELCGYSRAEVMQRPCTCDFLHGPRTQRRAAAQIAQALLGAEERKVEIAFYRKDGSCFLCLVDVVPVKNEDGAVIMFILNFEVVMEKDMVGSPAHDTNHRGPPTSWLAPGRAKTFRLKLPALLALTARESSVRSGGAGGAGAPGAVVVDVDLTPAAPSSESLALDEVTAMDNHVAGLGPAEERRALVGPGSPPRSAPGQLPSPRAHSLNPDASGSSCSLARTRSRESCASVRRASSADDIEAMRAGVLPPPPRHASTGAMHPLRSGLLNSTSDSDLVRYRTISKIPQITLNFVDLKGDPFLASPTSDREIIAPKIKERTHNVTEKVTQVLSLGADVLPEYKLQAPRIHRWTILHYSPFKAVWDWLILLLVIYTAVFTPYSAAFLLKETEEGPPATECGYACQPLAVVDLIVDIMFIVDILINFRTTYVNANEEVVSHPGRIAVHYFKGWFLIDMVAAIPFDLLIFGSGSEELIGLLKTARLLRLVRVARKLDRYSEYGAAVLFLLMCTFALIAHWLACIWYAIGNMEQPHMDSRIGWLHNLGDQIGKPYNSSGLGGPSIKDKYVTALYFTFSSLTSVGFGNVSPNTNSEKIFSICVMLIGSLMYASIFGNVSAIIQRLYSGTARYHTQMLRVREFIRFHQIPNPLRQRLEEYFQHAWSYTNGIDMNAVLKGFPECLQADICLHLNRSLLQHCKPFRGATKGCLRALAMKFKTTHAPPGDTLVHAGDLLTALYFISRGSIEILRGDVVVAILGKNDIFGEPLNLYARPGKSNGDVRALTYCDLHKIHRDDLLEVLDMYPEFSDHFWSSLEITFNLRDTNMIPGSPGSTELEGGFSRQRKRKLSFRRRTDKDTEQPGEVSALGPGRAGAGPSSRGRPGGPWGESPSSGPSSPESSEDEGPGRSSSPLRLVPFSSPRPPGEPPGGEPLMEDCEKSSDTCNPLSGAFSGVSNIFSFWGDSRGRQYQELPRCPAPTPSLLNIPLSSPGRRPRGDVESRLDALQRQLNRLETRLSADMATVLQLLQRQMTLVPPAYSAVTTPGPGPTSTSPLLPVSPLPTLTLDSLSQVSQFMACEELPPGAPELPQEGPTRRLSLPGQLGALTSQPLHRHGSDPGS
# Method in brief: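 U2OS cells transduced with hERG via BacMam (MOI ~100), plated 2000/well, loaded with FluxOR thallium dye, compound ~10 min, then stimulation buffer; fluorescence decrease read kinetically; AC50 from Hill fits.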
# [2] = target: Luciferin 4-monooxygenase (Photinus pyralis) (UniProt P08659); assay: Biochemical firefly luciferase enzyme assay for NPC (AID 624030);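 also: purified P. pyralis luciferase at 10 nM with luciferin and ATP substrate; nearly all actives have a fitted effect of over 70% in size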
# Luciferin 4-monooxygenase (Photinus pyralis), sequence (P08659 whole entry, looked up): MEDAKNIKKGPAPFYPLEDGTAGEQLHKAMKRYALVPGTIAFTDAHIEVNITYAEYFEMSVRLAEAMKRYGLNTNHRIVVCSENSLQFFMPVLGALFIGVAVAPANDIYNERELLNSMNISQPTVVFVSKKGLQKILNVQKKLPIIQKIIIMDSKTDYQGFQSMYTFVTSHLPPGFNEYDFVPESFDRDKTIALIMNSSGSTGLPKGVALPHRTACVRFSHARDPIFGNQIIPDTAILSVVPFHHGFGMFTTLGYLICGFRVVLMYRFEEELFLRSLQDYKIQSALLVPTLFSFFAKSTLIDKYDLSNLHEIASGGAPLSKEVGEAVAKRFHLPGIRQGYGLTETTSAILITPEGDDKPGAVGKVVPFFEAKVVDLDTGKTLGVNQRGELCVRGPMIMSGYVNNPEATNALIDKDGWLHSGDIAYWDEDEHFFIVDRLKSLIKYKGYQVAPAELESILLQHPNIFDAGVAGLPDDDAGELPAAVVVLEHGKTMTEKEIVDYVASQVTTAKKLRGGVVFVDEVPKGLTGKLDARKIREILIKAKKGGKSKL
# Method in brief: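 Purified P. pyralis luciferase at 10 nM in 50 mM Tris Acetate (final), luminescence read within 5 minutes of enzyme addition to compounds. Activity normalised to PTC124 versus DMSO; concentration-response curves classed by r2, magnitude and activity.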
# [3] = S16 Schwann cell viability assay (CellTiter-Glo assay) (AID 624031);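 also: cellular ATP luminescence as a viability measure; nearly all actives have a fitted effect of over 70% in size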
# Method in brief: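 Luminescent ATP read-out (CellTiter-Glo) after 24 h compound exposure of native S16 rat Schwann cells at 37 °C. Signals were normalized between cell-free wells and DMSO-treated cells, set as 0% activity.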
# [4] = S16 Schwann cell PMP22 intronic element beta-lactamase assay (AID 624044; calls by dose curve; also: nearly all actives have a fitted effect of over 15% in size); details: S16 rat Schwann cells, PMP22 element beta-lactamase FRET, 24 h; ratio activity, negative = inhibition: at 38.3 µM (top of the series) unless noted
# Method in brief: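 Rat S16 Schwann cells with beta-Lac driven by a PMP22 intronic element, compound-treated 24 h at 37 °C. LiveBLAzer FRET B/G read: 460 nm normalized to potassium clavulanate vs DMSO; 535 nm FRET as viability; concentration-effect curves classified.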
# [5] = S16 Schwann cell PMP22 intronic element firefly luciferase assay (AID 624032); also: nearly all actives have a fitted effect of over 30% in size; also: potency is read from the fitted curve at half-maximal effect
# Method in brief: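 Rat S16 Schwann cells stably carrying firefly luciferase driven by a PMP22 intronic element, in 10% FBS, treated 24 h at 37 C. ONE-Glo luminescence normalized to PTC124 control and DMSO (0%); curves classed by r2, magnitude and activity.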
SMILES,Potency [1],Potency [2],Potency [3],"ratio activity, negative = inhibition [4] [%]",Potency [5]
CCCCC[C@H](O)/C=C/[C@H]1[C@H](O)CC(=O)[C@@H]1C/C=C\CCCC(=O)O,inactive,inactive,inactive,-1.59,
CN(Cc1ccccc1)Cc1ccccc1,inactive,inactive,inactive,0.417,inactive
CC1=C(/C=C/C(C)=C/C=C/C(C)=C/C(=O)Oc2c(C)c(C)c3c(c2C)CC[C@@](C)(CCC[C@H](C)CCC[C@H](C)CCCC(C)C)O3)C(C)(C)CCC1,inactive,inactive,inactive,-26.4,5.73 µM (active)
Cc1nc(NS(=O)(=O)c2ccc(N)cc2)nc(C)c1Br,inactive,inactive,inactive,0.0634,inactive
CC(O)CN(C)C (configuration not stated),inactive,inactive,inactive,6.7,inactive
O=C1N=C2SCCN2C(=O)C1Cc1ccc(Cl)cc1 (configuration not stated),inactive,inactive,inactive,0.0729,inactive
O=C(O)CCC/C=C\C[C@@H]1[C@@H](/C=C/[C@@H](O)COc2cccc(C(F)(F)F)c2)[C@H](O)C[C@@H]1O,inactive,inactive,inactive,4.13,inactive
COc1ccc(/C=N/NC(=O)c2ccncc2)c(C(=O)O)c1OC,inactive,inactive,inactive,4.12,inactive
NC(=O)Oc1ccc(Cc2ccccc2)cc1,inactive,inactive,inactive,-0.76,
CCc1ccc(S(=O)(=O)O)cc1,inactive,inactive,inactive,-9.66,inactive
NCC[C@H](O)C(=O)N[C@@H]1C[C@H](N)[C@@H](O[C@H]2O[C@H](CN)[C@@H](O)[C@H](O)[C@H]2O)[C@H](O)[C@H]1O[C@H]1O[C@H](CO)[C@@H](O)[C@H](N)[C@H]1O,inactive,inactive,inactive,-4.63,
Oc1cc(O)cc(O)c1,inactive,inactive,inactive,10.4,inactive
Cc1c(C)c2c(c(C)c1OC(=O)CCC(=O)O)CC[C@@](C)(CCC[C@H](C)CCC[C@H](C)CCCC(C)C)O2,inactive,inactive,inactive,-15.1,inactive
CC/C=C\C/C=C\C/C=C\C/C=C\C/C=C\C/C=C\CCC(=O)O,inactive,inactive,,0.57,inactive
CSc1nc2cc(Oc3cccc(Cl)c3Cl)c(Cl)cc2[nH]1,31.6 µM (active),inactive,inactive,-0.19,
COc1ccc(C(=O)CCC(=O)O)c2ccccc12,inactive,inactive,inactive,-1.03,
CC(C)CCC[C@@H](C)[C@H]1CC[C@H]2[C@@H]3CC[C@@H]4C[C@H](O)CC[C@]4(C)[C@H]3CC[C@]12C,inactive,inactive,,,inactive
CC(CN(C)C)CN1c2ccccc2Sc2ccc(C(F)(F)F)cc21 (configuration not stated),11.2 µM (active),inactive,,-9.58,
Cn1c(O)c(N=NC(N)=S)c2ccccc21,inactive,inactive,,,inactive
CCCCCCCCCC(=O)NO,inactive,inactive,inactive,5.56,
CC(C)(Oc1ccc(C2CCCc3ccccc32)cc1)C(=O)O (configuration not stated),inactive,inactive,,-0.979,inactive
NC(=O)CC[C@@H]1NC(=O)[C@H](Cc2ccccc2)NC(=O)[C@H](Cc2ccc(O)cc2)NC(=O)[C@@H](N)CSSC[C@@H](C(=O)N2CCC[C@H]2C(=O)N[C@@H](CCCN=C(N)N)C(=O)NCC(N)=O)NC(=O)[C@H](CC(N)=O)NC1=O,inactive,inactive,inactive,-1.23,
COc1ccccc1N1CCN(CCCC(=O)c2ccc(F)cc2)CC1,1.41 µM (active),inactive,inactive,-14.3,
N#Cc1ccc2c(c1)N(CCCN1CCC(O)CC1)c1ccccc1S2,14.1 µM (active),inactive,inactive,-13.2,
CC(=O)Oc1cccc(C(=O)O)c1OC(C)=O,inactive,inactive,,10.8,
C=C1C(CCl)(CCl)C2(Cl)C(Cl)C(Cl)C1(Cl)C2(Cl)Cl (configuration not stated),28.2 µM (active) and 15.8 µM (active),inactive,,-26.3,36.1 µM (active)
CC(=O)N[C@@H]1C(O[C@H]2O[C@H](C(=O)O)C(O)[C@H](O)[C@H]2O)[C@H](O)[C@@H](CO)O[C@H]1O[C@@H]1C(C(=O)O)O[C@@H](O[C@H]2[C@H](O)[C@@H](CO)OC(O)[C@@H]2NC(C)=O)[C@H](O)[C@H]1O (some centres not stated),inactive,inactive,inactive,1.9,
C=CC[C@@H]1/C=C(\C)C[C@H](C)C[C@H](OC)[C@H]2O[C@@](O)(C(=O)C(=O)N3CCCC[C@H]3C(=O)O[C@H](/C(C)=C/[C@@H]3CC[C@@H](O)[C@H](OC)C3)[C@H](C)[C@@H](O)CC1=O)[C@H](C)C[C@@H]2OC,inactive,inactive,,-24.4,
